In PubChem BioAssay (Tox21) one finds Potency and outcome data, which are given here for seven molecules.

Test [1] in a line: qHTS assay to identify small molecule agonists of the peroxisome proliferator-activated receptor delta (PPARd) signaling pathway - cell viability counter screen (AID 743211). Note: nearly all actives have a fitted effect of over 55% in size. In short, it runs like this:
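Viability of GeneBLAzer PPARd UAS-bla HEK293H cells was assessed after 17 h compound incubation at 37C, using CellTiter-Glo reagent added after the reporter read and luminescence recorded 30 min later.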
On the technique in general: In qHTS, concentration-response curves come from the screen itself.

Test [2] concerns the target Peroxisome proliferator-activated receptor delta (Homo sapiens) (UniProt Q03181). Briefly: qHTS assay to identify small molecule agonists of the peroxisome proliferator-activated receptor delta (PPARd) signaling pathway (AID 743212; calls by dose curve). In short, it runs like this:
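Read-out: beta-lactamase FRET fluorescence after 2 h room-temperature incubation with LiveBLAzer B/G substrate. Cells were HEK293H carrying a UAS-bla reporter for PPARd, treated at 37 C with DMSO-dissolved compounds.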

Test [3] in a line: qHTS assay to identify small molecule antagonists of the peroxisome proliferator-activated receptor delta (PPARd) signaling pathway - cell viability counter screen (AID 743213). Note: nearly all actives have a fitted effect of over 50% in size. The essentials: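 Cytotoxicity counter screen: CellTiter-Glo luminescence read 30 min after addition, in the same wells as the reporter assay. There, PPARd UAS-bla HEK293H cells (3000/well) were treated 17 h at 37 C with compound and 300 nM L165041.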

Test [4] addresses Peroxisome proliferator-activated receptor delta (Homo sapiens) (UniProt Q03181). Briefly: qHTS assay to identify small molecule antagonists of the peroxisome proliferator-activated receptor delta (PPARd) signaling pathway (AID 743215; active = well fitted inhibition curve with a large enough effect in the signal ratio in the repeat runs, not every such curve was filed as active; the % refers to the signal ratio;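 note: cells stimulated with agonist L165041 at 300 nM final during compound exposure; series mostly up to about 62 µM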). The essentials:
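Screen format: qHTS, antagonist mode. HEK293H PPARd-bla cells received compound and 300 nM L165041 (final), 17 h, 37 C. Beta-lactamase detected via FRET substrate fluorescence, 2 h, room temperature.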

Test [5] is described as follows: qHTS assay to identify small molecule agonists of the farnesoid-X-receptor (FXR) signaling pathway - cell viability counter screen (AID 743218). Note: nearly all actives have a fitted effect of over 45% in size. The essentials: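 Same-well cytotoxicity check on FXR-UAS-bla HEK 293T cells: 5 h attachment, 16 h compound at 37 C, CellTiter-Glo luminescence read at room temperature after 30 min.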
Test [6] can be described thus: qHTS assay to identify small molecule antagonists of the farnesoid-X-receptor (FXR) signaling pathway - cell viability counter screen (AID 743221; active = well fitted cell-killing curve with a large enough effect in the repeat runs, not every such curve was filed as active; note: nearly all actives have a fitted effect of over 50% in size). The essentials:
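Quantitative HTS of the Tox21 10K library run in parallel with the beta-lactamase reporter read. HEK 293T cells carrying a UAS-driven bla reporter got compound and 50 uM CDCA (final) for 16 h; ATP-based luminescence followed.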

Test [7] deals with Vitamin D3 receptor (Homo sapiens) (UniProt P11473). Briefly: qHTS assay to identify small molecule agonists of the vitamin D receptor (VDR) signaling pathway (AID 743222; calls by dose curve). In short, it runs like this: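 Using LiveBLAzer B/G FRET detection, agonism was scored in VDR-bla cells exposed overnight (16 h, 37C) to DMSO-dissolved compounds; substrate incubation was 2 h at room temperature.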

Test [8] shares this target. Briefly: qHTS assay to identify small molecule antagonists of the vitamin D receptor (VDR) signaling pathway (AID 743223; active = well fitted inhibition curve with a large enough effect in the signal ratio in the repeat runs, not every such curve was filed as active; the % refers to the signal ratio). In short, it runs like this:
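Fluorescence from LiveBLAzer B/G FRET substrate, read after 2 h at room temperature, reflects beta-lactamase reporter activity in VDR-bla cells treated 16 h at 37C with compounds and agonist 1alpha,25-dihydroxyvitamin D3 (3 nM final).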

The nature of test [9]: qHTS assay to identify small molecule agonists of the vitamin D receptor (VDR) signaling pathway - cell viability counter screen (AID 743224). Note: series mostly up to about 63 µM; nearly all actives have a fitted effect of over 50% in size. The essentials: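 Counter screen for cytotoxicity: VDR-bla cells at 2,000 cells/well, 16 h compound exposure, then CellTiter-Glo luminescence after the beta-lactamase measurement.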
The nature of test [10]: qHTS assay to identify small molecule antagonists of the vitamin D receptor (VDR) signaling pathway - cell viability counter screen (AID 743225). Note: nearly all actives have a fitted effect of over 50% in size. The essentials:
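Cells (VDR-UAS-bla HEK 293T) are plated, rested 4 h at 37C, dosed with compound and 3 nM final 1-alpha,25-dihydroxy vitamin D3, and incubated 16 h. Viability is taken from CellTiter-Glo luminescence in the reporter wells.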

A short description of test [11]: qHTS assay to identify small molecule agonists of the NFkB signaling pathway (AID 1159509; active = well fitted curve in the direction sought with a large enough effect in the signal ratio in the repeat runs, not every such curve was filed as active; the % refers to the signal ratio; note: series mostly up to about 61 µM). The essentials: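 Beta-lactamase reporter assay run in quantitative high-throughput format on an NF-kB-responsive ME-180 line, with 5 hr compound treatment and a FRET-based blue/green fluorescence readout.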
The nature of test [12]: qHTS assay to identify small molecule agonists of the NFkB signaling pathway - cell viability counter screen (AID 1159515; calls by dose curve; note: series mostly up to about 61 µM; nearly all actives have a fitted effect of over 55% in size). The essentials: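 Counter screen run alongside the NFkB-bla agonist assay: ME-180 reporter cells exposed to compounds for 5 hr, then lysed with CellTiter-Glo in the same wells. Luminescence, read after 30 min, reflects viable cells.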
A short description of test [13]: qHTS assay to identify small molecule agonists of the endoplasmic reticulum stress response signaling pathway (AID 1159516; active = well fitted activation curve with a large enough effect in the signal ratio in the repeat runs, not every such curve was filed as active; the % refers to the signal ratio). In short, it runs like this:
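For this screen, HeLa cells stably carrying beta-lactamase under the ER stress response element received test compounds, positive controls or DMSO for 5 hr at 37 C; B/G FRET substrate was then added and dual-wavelength emission recorded.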

Test [14] in a line: qHTS assay to identify small molecule agonists of the endoplasmic reticulum stress response signaling pathway - cell viability counter screen (AID 1159517; calls by dose curve). In short, it runs like this: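 Steps: seed 1,500 ESRE-bla HeLa cells per well; incubate overnight at 37 C, 5% CO2; add compounds in DMSO for 5 hr; run FRET substrate 2 hr RT; add CellTiter-Glo, wait 30 min, read luminescence.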

Test [15] is described as follows: qHTS assay to identify small molecule antagonists of the retinoid-related orphan receptor gamma (ROR-gamma) signaling pathway - cell viability counter screen (AID 1159520). Note: nearly all actives have a fitted effect of over 50% in size. The essentials: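 Tet-on ROR gamma CHO cells were given compounds for 2 hr, then doxycycline hyclate at 1 uM final, and incubated 16 hr at 37 C. Viability was measured as ATP content by CellTiter-Glo luminescence.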

Test [16] concerns the target Nuclear receptor ROR-gamma (Homo sapiens) (UniProt P51449). Briefly: qHTS assay to identify small molecule antagonists of the retinoid-related orphan receptor gamma (ROR-gamma) signaling pathway (AID 1159521; note: nearly all actives have a fitted effect of over 50% in size; note: potency is the fitted concentration of half-maximal effect). In short, it runs like this: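 RORγ antagonism is scored from reduced reporter luminescence in Tet-on CHO cells. Induction used 1 uM final doxycycline hyclate for 16 h at 37 C, following a 2 h compound exposure.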

Test [17] is described as follows: qHTS assay to identify small molecule agonists of the AP-1 signaling pathway (AID 1159526; calls by dose curve).
A short description of test [18]: qHTS assay to identify small molecule agonists of the AP-1 signaling pathway - cell viability counter screen (AID 1159525; calls by dose curve; note: nearly all actives have a fitted effect of over 55% in size). The essentials:
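Same-well cytotoxicity counter screen of the Tox21 10K library in ME-180 cells. The readout is ATP-dependent luminescence after 5 h compound treatment. Data are normalised to DMSO and tetra n-octyl ammonium bromide controls.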

The target of test [19] is Bile acid receptor (Homo sapiens) (UniProt Q96RI1). Briefly: qHTS assay to identify small molecule antagonists of the farnesoid-X-receptor (FXR) signaling pathway (AID 743217; active = well fitted inhibition curve with a large enough effect in the signal ratio in the repeat runs, not every such curve was filed as active; the % refers to the signal ratio). The essentials:
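Quantitative HTS, beta-lactamase reporter format: FXR-UAS-bla HEK 293T cells co-treated 16 h at 37 °C with compounds and 50 uM final chenodeoxycholic acid, then read by B/G FRET fluorescence.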

The structures appear in SMILES notation. Results filed as inconclusive are left out. Active and inactive are the calls of the source. Unless noted, calls come from the whole dose curve; as a rule, active = well fitted curve in the direction sought with a large enough effect in the repeat runs; inconclusive = weak or mixed curves; inactive = no such curve, though single readings can be large; an effect the other way counts as inactive or inconclusive.

Sequence of Peroxisome proliferator-activated receptor delta (Homo sapiens) (Q03181 whole entry, looked up): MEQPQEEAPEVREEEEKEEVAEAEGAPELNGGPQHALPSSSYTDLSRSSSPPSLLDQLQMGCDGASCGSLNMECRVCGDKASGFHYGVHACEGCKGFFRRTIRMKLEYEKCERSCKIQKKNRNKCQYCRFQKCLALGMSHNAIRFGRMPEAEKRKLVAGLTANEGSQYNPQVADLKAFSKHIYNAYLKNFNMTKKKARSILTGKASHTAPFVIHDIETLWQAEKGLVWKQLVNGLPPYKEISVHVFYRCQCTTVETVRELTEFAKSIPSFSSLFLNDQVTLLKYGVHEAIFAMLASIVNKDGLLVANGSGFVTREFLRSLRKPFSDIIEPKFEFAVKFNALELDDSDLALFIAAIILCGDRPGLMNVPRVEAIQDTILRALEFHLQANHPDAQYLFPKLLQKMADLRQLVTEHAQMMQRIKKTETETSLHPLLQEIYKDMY
Sequence of Vitamin D3 receptor (Homo sapiens) (P11473 whole entry, looked up): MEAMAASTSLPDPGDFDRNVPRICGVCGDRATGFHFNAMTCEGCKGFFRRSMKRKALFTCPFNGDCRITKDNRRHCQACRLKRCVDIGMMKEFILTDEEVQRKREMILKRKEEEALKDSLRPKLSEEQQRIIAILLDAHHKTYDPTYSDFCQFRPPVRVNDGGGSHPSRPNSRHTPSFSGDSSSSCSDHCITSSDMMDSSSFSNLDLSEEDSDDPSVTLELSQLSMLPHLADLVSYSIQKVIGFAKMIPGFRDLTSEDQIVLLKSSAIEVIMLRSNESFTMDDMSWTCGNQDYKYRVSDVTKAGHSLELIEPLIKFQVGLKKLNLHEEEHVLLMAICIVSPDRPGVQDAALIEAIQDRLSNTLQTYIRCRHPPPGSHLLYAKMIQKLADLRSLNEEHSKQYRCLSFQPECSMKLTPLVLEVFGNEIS
Sequence of Bile acid receptor (Homo sapiens) (Q96RI1 whole entry, looked up): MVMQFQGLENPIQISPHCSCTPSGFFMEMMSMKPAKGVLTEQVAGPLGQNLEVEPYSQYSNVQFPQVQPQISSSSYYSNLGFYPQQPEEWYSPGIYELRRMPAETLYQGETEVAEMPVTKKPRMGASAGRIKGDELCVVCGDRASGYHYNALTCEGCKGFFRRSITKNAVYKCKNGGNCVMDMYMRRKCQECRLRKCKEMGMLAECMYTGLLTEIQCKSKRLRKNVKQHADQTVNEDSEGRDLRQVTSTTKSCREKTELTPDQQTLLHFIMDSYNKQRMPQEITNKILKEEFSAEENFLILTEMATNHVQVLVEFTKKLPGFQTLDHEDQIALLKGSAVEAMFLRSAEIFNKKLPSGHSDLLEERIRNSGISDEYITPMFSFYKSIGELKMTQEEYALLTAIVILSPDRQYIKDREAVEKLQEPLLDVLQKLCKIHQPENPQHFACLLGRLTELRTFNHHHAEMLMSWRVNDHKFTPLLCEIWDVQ

Turning to `OCCCc1ccccc1`, the Potency result in test [1], in test [3], in test [5], in test [8], in test [9] and in test [14] was “inactive” throughout. Further, the Potency entry in test [16] and in test [17] was “inactive” in each case. Moreover, the outcome in [2], in test [4], in test [6], in [7], in test [10] and in test [11] was inactive. The call in test [12], in test [13] and in [15] was inactive.
Regarding `COC(=O)c1ccc(O)cc1`, the Potency result in test [1], in test [3], in [5], in [8], in test [9] and in [14] was “inactive” each time. In addition, the Potency entry in [17] is “inactive”. The result in [2], in test [4], in test [6], in [7], in test [10] and in test [11] was inactive. For the same molecule, the molecule was called inactive in test [12], in test [13], in [15] and in test [18].
As for `C[C@]12C=CC(=O)C=C1CC[C@@H]1[C@@H]2C(=O)C[C@@]2(C)[C@H]1CC[C@]2(O)C(=O)CO`, the Potency result in test [1], in test [3], in test [5], in test [8], in test [9] and in test [14] was “inactive” throughout. Also, the Potency result in [16] and in [17] was “inactive” in each case. Moreover, the molecule was called inactive in [6], in test [7], in test [10], in [11], in [12] and in test [13]. Also, the call in test [15] was inactive.
As to `O=C(O)CN(CC(=O)O)CC(=O)O`, the Potency entry in test [1], in [3], in test [19], in test [5], in test [8] and in test [9] was “inactive” in each case. Besides, the Potency entry in [14], in test [16] and in [17] was “inactive” each time. The molecule was called inactive in test [2], in [4], in test [6], in test [7], in test [10] and in [11]. The molecule was classed as inactive in [12], in test [15] and in [18].
On to `Cc1c(N(C)C)c(=O)n(-c2ccccc2)n1C`, for which the Potency result in [1], in [3], in test [19], in test [5], in [8] and in test [9] was “inactive” throughout. Moreover, the Potency entry in test [14], in test [16] and in test [17] was “inactive” in each case. Also, the outcome in [2], in test [4], in test [6], in [7], in test [10] and in test [11] was inactive. Also, the molecule was classed as inactive in test [12], in test [15] and in [18].
As for `CCc1cc(C(N)=S)ccn1`, the Potency entry in [1], in test [3], in [5], in test [8], in test [9] and in test [14] was “inactive” each time. Further, the Potency entry in test [16] and in test [17] was “inactive” throughout. Also, the call in [6], in test [7], in [10], in [11], in test [12] and in test [13] was inactive. Moreover, the molecule was classed as inactive in test [15].
Turning to `NC(N)=NC(N)=NCCc1ccccc1`, the Potency entry in [1], in [3], in test [5], in test [9], in test [14] and in [17] was “inactive” each time. For the same molecule, the call in [2], in test [4], in [6], in test [10], in [11] and in [12] was inactive. Further, the molecule was classed as inactive in test [13] and in test [15]. The Potency in test [16] was 30.6 µM (active).
